High-throughput results from PubChem BioAssay.
An excerpt weighted towards active compounds, which were near 19% of everything screened.
TDP1 cell noCPT – qHTS for Inhibitors of human tyrosyl-DNA phosphodiesterase 1 (TDP1): qHTS in cells in absence of CPT. AID 686978, 2013. 420,000 tested, 15% active. DT40 Tdp1-/- hTDP1 cells, no CPT, ATP luminescence, 48 h. Potency, µM (top dose mostly 46.2 µM), for the others: at the highest dose activity change, negative = growth inhibition, hits mostly inhibitors; note: potency is the fitted concentration of half-maximal effect; nearly all actives have a fitted effect of over 55% in size
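Compound effects on proliferation are scored in DT40 Tdp1-/-;hTDP1 cells in the absence of CPT. ATP levels (CellTiter-Glo luminescence) are recorded after a ≥48 hr, 37 °C incubation.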
IL-1B inflam inh – inhibitors of inflammasome signaling (IL-1 beta secretion); THP-1 LPS/ATP IL-1B secretion, AlphaLISA, 16 h; hits give low values; activity change, % at 57.5 µM; 360,000 tested, 4.7% active; in the data active = activity change below about -50%; inconclusive = mostly about -30% to -49%
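Secreted IL-1B measured by AlphaLISA bead assay after 16 h compound exposure of THP-1 cells; compounds (final up to 57.5 uM) added 1 h before LPS (250 ng/mL) and ATP (1.25 mM) stimulation; lower signal means less secretion.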
HT1080-NT tox – kills 2HG-producing HT-1080-NT fibrosarcoma cells; HT-1080-NT fibrosarcoma viability, CellTiter-Glo ATP luminescence, 48 h; Potency, µM (doses to about 46.1 µM), for the others: at the top dose activity, negative = less viability, most hits filed as cytotoxic; 360,000 tested, 1.6% active; AID 686970;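 note: NT is the 2HG producing partner of a matched IDH1 knockdown line; potency is the fitted concentration of half-maximal effect; 0% = DMSO-treated cells and -100% = media-only wells without cells; nearly all actives have a fitted effect of over 55% in size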
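Read-out is CellTiter-Glo luminescence after 10 minutes at room temperature, following 48 hours' compound treatment of HT-1080-NT cells (750 cells/well, RPMI, 5% FBS, 37 degrees C).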
DT40 TDP1 CPT – DT40-hTDP1 cell growth loss with CPT; Potency, µM (highest dose often 46.2 µM), without a hit: at the highest dose activity change, negative = growth inhibition, usual class: inhibitors; AID 686979; 420,000 tested, 12% active; chicken DT40 Tdp1-/-;hTDP1 cells + 20 nM CPT, ATP luminescence, 48 h; note: potency is the fitted concentration of half-maximal effect; nearly all actives have a fitted effect of over 55% in size
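Chicken DT40 Tdp1-/- cells complemented with human TDP1, 400 cells/well, exposed to compounds plus 20 nM camptothecin for at least 48 h at 37 C; viability read as ATP content by CellTiter-Glo luminescence.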
HT1080 IDH1KD tx – kills HT-1080 cells with IDH1 knockdown | HT-1080 IDH1 knockdown viability, ATP luminescence, 48 h | Potency, µM (highest dose often 46.1 µM), inactives show top-dose activity, negative = toxicity, actives largely listed as cytotoxic | 360,000 tested, 2% active | AID 686971;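 note: potency is the fitted concentration of half-maximal effect; 0% = DMSO wells and -100% = cell-free medium wells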
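In this qHTS, HT-1080 cells depleted of IDH1 are exposed for 48 h at 37 °C to compound titrations. Toxicity is scored from CellTiter-Glo luminescence, with DMSO as full viability and medium alone as none.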
ELG1 DNA repair – inhibitors of ELG1-dependent DNA repair in HEK293T cells; HEK293T ELG1-luciferase reporter, luminescence, 16 h; DNA damage induced by 5-fluorouridine; Potency, µM (doses to about 46.1 µM), without a hit: top-dose activity change, negative = inhibition, usual class: inhibitors; 330,000 tested, 2.3% active; AID 504467; note: potency is the fitted concentration of half-maximal effect; nearly all actives have a fitted effect of over 55% in size
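Luminescence from the luciferase reporter, measured 30 min after ONE-Glo reagent at room temperature, was the read-out. Beforehand, 2,000 cells per well were exposed for 16 hr at 37 °C to 5-fluorouridine together with compound or vehicle.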
Starred values were filed as active, the others as inactive; ? = inconclusive; · = no result shown. Unless noted, calls come from the whole dose curve; as a rule, active = well fitted curve in the direction sought with a large enough effect; inconclusive = small, poorly fitted or top-dose-only effect, or another doubt; inactive = no such curve, though single readings can be large; an effect the other way counts as inactive or inconclusive. Unless noted, % is set by controls: 0 for no effect and ±100 for the full control effect.

SMILES	TDP1 cell noCPT	IL-1B inflam inh	HT1080-NT tox	DT40 TDP1 CPT	HT1080 IDH1KD tx	ELG1 DNA repair
O=S(=O)(c1cccs1)N1CN(Cc2ccco2)c2nc3ccccc3nc21	13µM*	-19	-13%	?	-15%	?
CN(C)Cc1ccccc1CNC(=O)c1ccc(Cl)c(S(=O)(=O)NC2CC2)c1	-14%	10	1%	1%	-1%	·
Cc1ccc2occ(CC(=O)N(Cc3ccccc3Cl)C3CCS(=O)(=O)C3)c2c1 (stereo not given)	23µM*	·	·	?	·	·
Cc1ccc(-c2nc3ccccn3c2NCc2ccc3c(c2)OCO3)cc1	?	?	?	21µM*	?	?
COc1cc(S(=O)(=O)N2CCOCC2)cc(C(=O)OCC(=O)NCc2ccco2)c1OC	1%	9	0%	-6%	-1%	8%
COc1cc2c(c3oc(-c4ccccc4)cc(=O)c13)C=CC(C)(C)O2	26µM*	16	-1%	16µM*	9%	-7%
COc1ccc(NC(=S)NC(NC(=O)/C=C/c2ccccc2)C(Cl)(Cl)Cl)cc1 (stereo not given)	18µM*	-4	?	?	?	-5%
COCCNC(=O)C(c1ccc(F)cc1)N(C(=O)CCC(=O)Nc1ccccn1)c1ccc(C)cc1 (stereo not given)	-20%	17	1%	-14%	0%	-8%
CCCCN(C)CCNC(=O)c1cc2c(=O)n(C)c3ccccc3c2n1C	23µM*	·	·	?	·	·
COc1ccc(OCC(=O)N/N=C/c2ccc(OC)c(OC)c2C(=O)O)cc1	-2%	-4	9%	-14%	6%	6%
Cc1ccc(C(=O)N(C)Cc2ccccc2)cc1S(=O)(=O)N1CCOCC1	-3%	0	8%	19%	7%	0%
O=C(NCc1ccccc1)c1ccc(Cl)c(S(=O)(=O)N2CCCC2)c1	18µM*	?	0%	-23%	0%	?
Cc1ccc2nc(CNC(=O)c3cc(NC(=O)c4ccccc4)cc4ncn(C5CCCC5)c34)cn2c1	-15%	·	·	5%	·	·
COc1ccc(C(C(=O)Nc2ccc3c(c2)OCCO3)n2c(=O)c(-c3ccco3)nc3ccccc32)cc1 (stereo not given)	21µM*	24	?	12µM*	13µM*	·
CC1=C(C(=O)Nc2ccc(Cl)cc2)C(c2ccccc2)n2ncc(C(=O)Nc3ccccc3)c2N1 (stereo not given)	15µM*	·	·	21µM*	·	·
CCOc1cccc(C(=O)Nc2ccccc2C(=O)N2CCN(C)CC2)c1	1%	7	0%	9%	-1%	8%
COC(=O)c1ccc(NC(=O)c2c(-c3ccccc3)c(-c3ccccc3)nn(C)c2=O)cc1	-28%	·	·	-10%	·	·
O=C(Nc1ccccc1)OCCc1ccccc1	?	-7	14%	-26%	26%	·
Cc1cccc(OCC(=O)NNC(=O)C2CCCCC2C(=O)O)c1 (stereo not given)	-23%	11	11%	-23%	9%	12%
O=C(CSc1cccc(C(F)(F)F)c1)N1CCN(S(=O)(=O)c2ccccc2)CC1	?	-55*	-7%	?	-13%	?
CSc1ccc(C(=O)C2CCCN(C(=O)CCc3c(C)nn(C)c3C)C2)cc1 (stereo not given)	8.2µM*	-12	13µM*	10µM*	?	·
COc1cccc(C(=O)NCC2CCCO2)c1 (stereo not given)	·	·	·	·	·	26%
Cc1cnc(NC(=O)Cc2ccccc2Cl)s1	3.3µM*	-15	0%	3.3µM*	-7%	-6%
C=CCOc1cccc(C2/C(=C(\O)c3ccc4c(c3)OCCO4)C(=O)C(=O)N2CCN2CCOCC2)c1 (stereo not given)	27%	0	2%	0%	2%	6%
CC(=O)N1CCC2(CC1)OC(=O)C(C)=C2C(=O)Nc1cc(C)ccc1C	-12%	·	·	-28%	·	·
SMILES	TDP1 cell noCPT	IL-1B inflam inh	HT1080-NT tox	DT40 TDP1 CPT	HT1080 IDH1KD tx	ELG1 DNA repair
CCCCNC(=O)C1=C(N)C(C(=O)Nc2ccc(C)c(S(=O)(=O)N3CCCCC3)c2)SC1=Nc1ccc(C)cc1C (stereo not given)	23µM*	0	-14%	23µM*	-26%	-34%
Cc1ccc(C2(O)C(=O)c3ccccc3C2=O)c(O)c1C	?	-11	-3%	?	-29%	-24%
CC1CCN(CCCCOc2ccc(Br)cc2)CC1	?	-10	-7%	?	-12%	-1%
CCn1c(SCC(=O)N/N=C/c2ccc(OC)c(OC)c2)nc2ccccc21	?	7	7%	?	2%	-5%
NS(=O)(=O)c1ccc(CCNC(=O)c2ccc(C#CC3(O)CCCCC3)cc2)cc1	2.6µM*	-8	?	21µM*	?	6.5µM*
Cc1ccc(C)c(NC(=O)c2ccc(S(=O)(=O)N(C)CC3CCCO3)cc2)c1 (stereo not given)	?	-10	-4%	?	-11%	·
Cc1cccc(NC(=O)CNC(=O)Cn2cc(C(F)(F)F)cc(Cl)c2=O)c1C	-6%	1	14%	-23%	20%	22%
CCNC(=O)C1(C)CCCN1C(=O)c1cc(C)on1 (stereo not given)	-1%	2	25%	12%	14%	·
COc1ccccc1NC(=O)N(C)C[C@@H]1OCc2cnnn2CCCC(=O)N([C@@H](C)CO)C[C@@H]1C	6%	12	4%	-2%	6%	·
